For some of these results: Potency and affinity values are given separately.

The source of these data is ChEMBL document CHEMBL3988442, “University of Dundee, Small-Polar-MMV Screening Library” (2021).

Holding throughout (set-up): scale not given: direction of the effect not stated beside the values
For assay [1], the target named is Protein translocase subunit SecA (Escherichia coli (strain K12)) (UniProt P10408). Put plainly: Assay to Identify E. coli SecA ATPase Inhibitors. In kind it is functional. To be noted: 30 µM.
Chain of Protein translocase subunit SecA (Escherichia coli (strain K12)) (P10408 whole entry): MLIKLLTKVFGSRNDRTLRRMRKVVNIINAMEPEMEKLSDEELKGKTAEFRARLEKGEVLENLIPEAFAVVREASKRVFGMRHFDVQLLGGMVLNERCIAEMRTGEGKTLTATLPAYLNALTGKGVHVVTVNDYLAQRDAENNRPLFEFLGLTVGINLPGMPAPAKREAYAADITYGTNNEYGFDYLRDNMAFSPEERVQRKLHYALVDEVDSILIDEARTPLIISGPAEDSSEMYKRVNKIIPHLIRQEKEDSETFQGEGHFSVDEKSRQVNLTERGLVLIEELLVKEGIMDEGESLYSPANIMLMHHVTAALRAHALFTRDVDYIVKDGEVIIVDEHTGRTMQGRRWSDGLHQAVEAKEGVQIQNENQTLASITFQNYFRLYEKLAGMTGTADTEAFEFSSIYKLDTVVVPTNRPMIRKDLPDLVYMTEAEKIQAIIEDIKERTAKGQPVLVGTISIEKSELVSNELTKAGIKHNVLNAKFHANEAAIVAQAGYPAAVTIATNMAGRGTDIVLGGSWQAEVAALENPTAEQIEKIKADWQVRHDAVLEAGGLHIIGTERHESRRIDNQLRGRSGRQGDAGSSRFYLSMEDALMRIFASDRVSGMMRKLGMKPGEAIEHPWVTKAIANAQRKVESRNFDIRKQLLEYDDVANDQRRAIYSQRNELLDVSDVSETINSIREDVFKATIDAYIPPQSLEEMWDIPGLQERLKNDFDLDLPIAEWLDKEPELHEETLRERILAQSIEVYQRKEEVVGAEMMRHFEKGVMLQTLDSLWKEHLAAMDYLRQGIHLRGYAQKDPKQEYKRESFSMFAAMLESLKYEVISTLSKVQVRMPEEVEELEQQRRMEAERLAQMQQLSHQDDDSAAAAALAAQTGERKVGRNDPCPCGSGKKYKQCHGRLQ
The target of assay [2] is T1, Ubiquitin-activating enzyme e1, putative (Leishmania donovani (strain BPK282A1)) (UniProt E9BSI1).
T1 sequence (whole entry): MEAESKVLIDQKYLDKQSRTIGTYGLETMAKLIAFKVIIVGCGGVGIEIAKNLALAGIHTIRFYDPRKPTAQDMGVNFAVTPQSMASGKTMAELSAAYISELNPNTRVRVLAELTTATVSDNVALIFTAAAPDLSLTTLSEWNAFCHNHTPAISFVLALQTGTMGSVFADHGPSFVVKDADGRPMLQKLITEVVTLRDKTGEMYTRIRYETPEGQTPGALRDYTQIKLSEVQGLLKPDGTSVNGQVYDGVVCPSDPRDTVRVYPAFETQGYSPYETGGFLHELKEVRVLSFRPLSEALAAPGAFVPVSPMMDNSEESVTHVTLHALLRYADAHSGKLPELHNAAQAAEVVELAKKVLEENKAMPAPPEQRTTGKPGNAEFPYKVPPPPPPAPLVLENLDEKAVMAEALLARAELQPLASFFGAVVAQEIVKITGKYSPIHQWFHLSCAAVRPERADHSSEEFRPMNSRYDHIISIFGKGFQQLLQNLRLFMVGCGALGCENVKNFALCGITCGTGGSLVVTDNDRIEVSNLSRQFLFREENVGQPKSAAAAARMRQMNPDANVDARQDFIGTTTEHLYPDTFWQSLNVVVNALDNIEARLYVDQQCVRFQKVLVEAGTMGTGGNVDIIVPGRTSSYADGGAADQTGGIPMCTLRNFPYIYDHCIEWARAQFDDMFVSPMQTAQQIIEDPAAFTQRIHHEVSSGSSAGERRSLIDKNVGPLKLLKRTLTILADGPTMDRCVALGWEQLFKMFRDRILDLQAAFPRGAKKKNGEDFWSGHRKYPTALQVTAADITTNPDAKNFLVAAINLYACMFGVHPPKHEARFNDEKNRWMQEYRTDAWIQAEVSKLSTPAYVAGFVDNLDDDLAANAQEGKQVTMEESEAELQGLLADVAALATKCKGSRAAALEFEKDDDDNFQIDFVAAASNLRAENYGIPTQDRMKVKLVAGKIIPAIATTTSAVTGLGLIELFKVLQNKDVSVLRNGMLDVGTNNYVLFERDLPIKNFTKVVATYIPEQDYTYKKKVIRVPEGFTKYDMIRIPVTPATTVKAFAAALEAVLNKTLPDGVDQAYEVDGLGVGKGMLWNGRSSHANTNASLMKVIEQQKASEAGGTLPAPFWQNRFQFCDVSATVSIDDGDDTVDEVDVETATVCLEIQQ
The assay can be described thus: Leishmania donovani Ubiquitin Activating Enzyme (LdE1). To be noted: 30 µM. The assay is classed as functional.

For assay [3], the target named is AMP-activated protein kinase, AMPK (Homo sapiens) (UniProt P54646+O43741+P54619+Q9UGJ0+Q9Y478+Q13131+Q9UGI9). The assay can be described thus: AMP-dependent Kinase enzyme assay. An in vitro enzyme assay that detects ADP turnover that is directly proportional to AMPK activity. This uses naive AMPK that is activated during the assay with MK-8722. In kind it is functional. To be noted: 30 µM.

Assay [4] deals with Sialic acid-binding Ig-like lectin 9 (Homo sapiens) (UniProt Q9Y336). The assay can be described thus: Hs-Siglec9 ALPHAscreen SOP 20170721. To be noted: 10 µM. (Bead proximity is the source of the signal in Alpha formats.)
Chain of Sialic acid-binding Ig-like lectin 9 (Homo sapiens) (Q9Y336 whole entry): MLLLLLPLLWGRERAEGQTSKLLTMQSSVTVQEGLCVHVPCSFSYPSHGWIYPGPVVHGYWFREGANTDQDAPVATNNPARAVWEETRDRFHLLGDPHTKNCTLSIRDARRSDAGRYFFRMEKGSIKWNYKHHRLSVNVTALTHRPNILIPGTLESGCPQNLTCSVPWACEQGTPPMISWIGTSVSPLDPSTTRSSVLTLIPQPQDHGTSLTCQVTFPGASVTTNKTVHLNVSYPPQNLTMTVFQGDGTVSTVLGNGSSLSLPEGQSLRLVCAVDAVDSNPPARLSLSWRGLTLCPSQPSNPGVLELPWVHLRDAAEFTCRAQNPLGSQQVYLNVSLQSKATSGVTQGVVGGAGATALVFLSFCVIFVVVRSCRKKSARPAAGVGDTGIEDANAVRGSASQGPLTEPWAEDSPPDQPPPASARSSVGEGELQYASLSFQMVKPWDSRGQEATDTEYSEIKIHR
Another assay concerns Trypanosoma cruzi. Put plainly: Trypanosoma cruzi phosphomannomutase and mannose-1-phosphate guanylyltransferase assay. To be noted: 10 µM. The assay is classed as functional.
For assay [5], the target named is T2, Arginase-2, mitochondrial (Homo sapiens) (UniProt P78540).
T2 sequence (whole entry): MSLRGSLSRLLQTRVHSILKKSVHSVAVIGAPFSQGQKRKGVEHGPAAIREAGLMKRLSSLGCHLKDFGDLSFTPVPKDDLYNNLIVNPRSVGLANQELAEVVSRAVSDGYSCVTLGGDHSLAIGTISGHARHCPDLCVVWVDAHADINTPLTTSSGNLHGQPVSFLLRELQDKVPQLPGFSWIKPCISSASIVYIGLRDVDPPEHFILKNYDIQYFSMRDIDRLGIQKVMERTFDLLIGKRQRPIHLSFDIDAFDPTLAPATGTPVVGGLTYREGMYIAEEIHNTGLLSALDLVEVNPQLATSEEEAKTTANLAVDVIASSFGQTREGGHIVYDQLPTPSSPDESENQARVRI
The assay can be described thus: in vitro enzyme assay to detect the production of urea directly proportional to the activity of Arginase II. Also: in the data most compounds retested in dose-response had high values. The assay is classed as functional. To be noted: 33.3 µM.

For assay [6], the target named is T3, Proteasome subunit beta (Trypanosoma cruzi) (UniProt O96673).
T3 sequence (whole entry): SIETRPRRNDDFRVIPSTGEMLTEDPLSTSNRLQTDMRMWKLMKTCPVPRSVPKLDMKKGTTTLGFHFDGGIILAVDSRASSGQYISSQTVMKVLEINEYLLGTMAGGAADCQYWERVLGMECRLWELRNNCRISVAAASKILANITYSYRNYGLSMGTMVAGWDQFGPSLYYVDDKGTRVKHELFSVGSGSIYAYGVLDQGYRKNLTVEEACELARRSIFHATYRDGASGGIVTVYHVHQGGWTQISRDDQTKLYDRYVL
The assay can be described thus: Trypanosoma cruzi proteasome chymotrypsin-like activity (TcProtChymo) assay. Also: in the data most compounds retested in dose-response had high values. The assay is classed as functional. To be noted: 9.37 µM.

For another assay, the species on record is Homo sapiens. Put plainly: To identify inhibition of the IFN signalling (Jak-Stat) pathway via expression of an eGFP reporter gene under the control of an IFN-stimulated response element (ISRE) containing MxA promoter. To be noted: 30 µM. In kind it is functional.
The target in assay [7] is T4, Tyrosyl-tRNA synthetase, putative (Trypanosoma cruzi (strain CL Brener)) (UniProt Q4DSP6).
T4 sequence (whole entry): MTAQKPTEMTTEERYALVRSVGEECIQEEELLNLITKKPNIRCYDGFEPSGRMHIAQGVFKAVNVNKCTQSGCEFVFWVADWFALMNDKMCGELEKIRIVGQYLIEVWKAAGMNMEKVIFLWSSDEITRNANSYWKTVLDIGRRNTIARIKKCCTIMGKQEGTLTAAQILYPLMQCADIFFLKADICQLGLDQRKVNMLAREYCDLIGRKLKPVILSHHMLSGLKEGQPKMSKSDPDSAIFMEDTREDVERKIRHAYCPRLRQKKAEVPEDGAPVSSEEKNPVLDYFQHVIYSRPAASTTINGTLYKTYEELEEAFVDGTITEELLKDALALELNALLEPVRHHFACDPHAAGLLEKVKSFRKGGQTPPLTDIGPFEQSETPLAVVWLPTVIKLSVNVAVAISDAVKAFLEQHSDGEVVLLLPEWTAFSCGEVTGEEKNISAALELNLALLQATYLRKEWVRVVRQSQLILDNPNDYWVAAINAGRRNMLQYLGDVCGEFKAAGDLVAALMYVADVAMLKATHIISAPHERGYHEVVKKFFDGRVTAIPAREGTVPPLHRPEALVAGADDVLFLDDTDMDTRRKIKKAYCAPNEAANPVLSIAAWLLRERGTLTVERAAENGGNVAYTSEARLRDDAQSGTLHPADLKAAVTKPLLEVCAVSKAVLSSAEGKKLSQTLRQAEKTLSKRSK
Put plainly: Trypanosoma cruzi tyrosyl tRNA synthetase (TcYRS) _High Tyrosine SOP. Also: in the data most compounds retested in dose-response had high values. The assay is classed as functional. To be noted: 30 µM.

Assay [8] addresses T4, Tyrosyl-tRNA synthetase, putative (Trypanosoma cruzi (strain CL Brener)). The assay can be described thus: Trypanosoma cruzi tyrosyl tRNA synthetase (TcYRS) SOP. To be noted: 30 µM. In kind it is functional.
Assay [9] addresses Chromo domain-containing protein 1 (Saccharomyces cerevisiae (strain ATCC 204508 / S288c) (Baker's yeast)) (UniProt P32657). Put plainly: ScCHD-1 Enzyme Inhibition Assay. Also: in the data most compounds retested in dose-response had high values. The assay is classed as functional. To be noted: 30 µM.

Chain of Chromo domain-containing protein 1 (Saccharomyces cerevisiae (strain ATCC 204508 / S288c) (Baker's yeast)) (P32657 whole entry, the tested form may be a part): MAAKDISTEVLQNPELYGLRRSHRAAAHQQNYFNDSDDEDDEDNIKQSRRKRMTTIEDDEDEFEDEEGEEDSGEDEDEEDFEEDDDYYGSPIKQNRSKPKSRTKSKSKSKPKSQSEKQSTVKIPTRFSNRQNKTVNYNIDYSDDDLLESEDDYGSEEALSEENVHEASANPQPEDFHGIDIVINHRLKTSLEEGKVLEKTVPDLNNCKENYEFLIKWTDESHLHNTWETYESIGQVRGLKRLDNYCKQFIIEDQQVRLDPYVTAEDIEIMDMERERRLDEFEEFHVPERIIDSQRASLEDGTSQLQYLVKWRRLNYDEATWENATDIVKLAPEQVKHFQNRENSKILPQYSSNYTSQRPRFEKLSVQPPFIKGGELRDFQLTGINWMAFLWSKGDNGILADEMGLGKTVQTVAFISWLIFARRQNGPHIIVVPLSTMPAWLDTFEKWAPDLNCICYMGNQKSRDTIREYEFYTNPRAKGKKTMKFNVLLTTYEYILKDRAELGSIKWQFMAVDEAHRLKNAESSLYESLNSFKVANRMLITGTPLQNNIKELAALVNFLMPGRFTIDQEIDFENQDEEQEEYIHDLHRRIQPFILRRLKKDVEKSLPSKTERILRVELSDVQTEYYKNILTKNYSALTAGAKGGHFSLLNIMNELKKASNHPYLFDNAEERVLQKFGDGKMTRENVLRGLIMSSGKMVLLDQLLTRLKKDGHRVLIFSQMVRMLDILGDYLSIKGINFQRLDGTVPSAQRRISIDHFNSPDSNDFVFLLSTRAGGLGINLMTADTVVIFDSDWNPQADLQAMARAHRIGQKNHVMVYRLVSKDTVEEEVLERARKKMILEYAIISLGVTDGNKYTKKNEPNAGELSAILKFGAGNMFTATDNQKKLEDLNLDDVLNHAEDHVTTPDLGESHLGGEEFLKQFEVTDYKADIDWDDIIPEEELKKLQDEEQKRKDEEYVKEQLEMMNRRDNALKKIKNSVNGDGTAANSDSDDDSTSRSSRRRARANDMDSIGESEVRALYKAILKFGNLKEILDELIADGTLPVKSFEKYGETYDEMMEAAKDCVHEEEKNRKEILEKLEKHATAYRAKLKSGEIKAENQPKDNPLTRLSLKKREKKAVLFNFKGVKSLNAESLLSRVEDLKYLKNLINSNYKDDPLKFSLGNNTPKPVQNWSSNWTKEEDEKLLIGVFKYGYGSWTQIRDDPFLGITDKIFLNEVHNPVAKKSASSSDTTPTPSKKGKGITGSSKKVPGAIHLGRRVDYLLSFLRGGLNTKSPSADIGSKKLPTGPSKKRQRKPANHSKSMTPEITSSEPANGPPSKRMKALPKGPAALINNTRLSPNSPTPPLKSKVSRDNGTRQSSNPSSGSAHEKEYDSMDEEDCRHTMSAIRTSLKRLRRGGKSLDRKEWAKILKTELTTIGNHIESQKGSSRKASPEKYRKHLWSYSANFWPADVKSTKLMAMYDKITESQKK

As to `Cc1nn(C)c(C)c1C(=O)N1CCOCC1CC(=O)c1ccco1` (stereo unspecified), the Percent Effect was -2.08% in assay [1]; 0% in assay [2]; 5.49% in assay [3]; 5.37% in assay [4]; 4.19% with Trypanosoma cruzi; -8.28% in assay [5]. In addition, the Percent Effect in assay [6] was -0.0959%; in the assay filed under Homo sapiens it was -9.68%; in assay [7], 0%; in [8], 7.79%; in [9], -0.43%.
As to `O=C(C1CCC1)N1CCN(C(=O)c2cnccn2)[C@H]2CS(=O)(=O)C[C@H]21`, the Percent Effect was -0.271% in assay [1]; 13.5% in assay [2]; -3.89% in assay [3]; 16.5% in [4]; 7.34% in the assay on Trypanosoma cruzi; 0.476% in [5]. In addition, the Percent Effect in [6] is 9.65%; in the assay listed under Homo sapiens, 3.49%; in assay [7], 4.76%; in assay [8], 17.1%; in assay [9] it was -3.81%.
On to `CCc1nccc(CN2CCCC(c3nn(C)c(=O)n3CC)C2)n1` (stereo unspecified), for which the Percent Effect in assay [1] is -3.27%; in assay [2], 8.11%; in assay [3], -2.62%; in assay [4], 37.3%; with Trypanosoma cruzi, 2.64%; in assay [5], 8.19%. In addition, the Percent Effect is -1.63% in assay [6]; 2.84% in the assay filed under Homo sapiens; 4.3% in assay [7]; 13.6% in assay [8]; -3.17% in assay [9].
On to `Fc1ccc(CN2CC[C@H]3O[C@@H](COCC4CCOCC4)CC[C@H]32)cc1`, for which the Percent Effect in assay [1] is -5.06%; in assay [2], 5.33%; in [3] it was 10.6%; in [4], -6.01%; in the assay with Trypanosoma cruzi, -7.48%; in assay [5] it was -0.233%. For the same compound, the Percent Effect in assay [6] was 3.08%; in the assay filed under Homo sapiens, 17.6%; in assay [7], -1.06%; in [8] it was -1.28%; in assay [9] it was -7.73%.
As for `O=C(NC1CCS(=O)(=O)C1)N1CCN(c2cnccn2)CC1` (stereo unspecified), the Percent Effect in assay [1] was -3.53%; in [2], 24.3%; in [3], -10.3%; in assay [4], 4.95%; in the assay on Trypanosoma cruzi, 1.58%; in [5], -3.14%. Besides, the Percent Effect in [6] was 11.1%; in the assay listed under Homo sapiens, 15.6%; in assay [7], 4.95%; in assay [8], 6.1%; in assay [9], -6.05%.
`CCS(=O)(=O)N1CCC(c2nc3ccc(-c4ccccc4)cn3n2)CC1`: the Percent Effect is -0.159% in assay [1]; -2.74% in [2]; -1.18% in assay [3]; 0.509% in assay [4]; 5.75% with Trypanosoma cruzi; 0.399% in [5]. The Percent Effect was 10% in [6]; -3.81% in the assay filed under Homo sapiens; -24% in [7]; 8.64% in assay [8]; 2.57% in [9].
With `CCc1ccc(NC(=O)c2cnc(N3CCN(C)CC3)nc2C)cc1`, the Percent Effect was -3.08% in assay [1]; 20.8% in assay [2]; -8.09% in assay [3]; -20.9% in assay [4]; 4.63% in the assay on Trypanosoma cruzi; -0.645% in [5]. The Percent Effect in assay [6] was 8.01%; in the assay filed under Homo sapiens it was 15.9%; in [7] it was 2.12%; in assay [8], 11.5%; in assay [9] it was -10.8%.
On to `Cn1ncc2c(=O)[nH]c(CN3CCCC3CC3CCCCC3)nc21` (stereo unspecified), for which the Percent Effect in assay [1] is -1.58%; in assay [2] it was 21.1%; in [3], -3.55%; in assay [4], 4.78%; in the assay with Trypanosoma cruzi, 3.83%; in [5], 0.719%. Also, the Percent Effect in [6] was 6.85%; in the assay listed under Homo sapiens it was 17.1%; in [7], 6.4%; in assay [8], 25.9%; in [9] it was -8.17%.
On to `COCC1CN(C(=O)c2cccn2C)Cc2ncnn2C1` (stereo unspecified), for which the Percent Effect in assay [1] was -5.41%; in assay [2], 5.2%; in assay [3], 0.668%; in [4] it was 11.3%; with Trypanosoma cruzi, 9.34%; in assay [5] it was 4.14%. Besides, the Percent Effect was 8.32% in assay [6]; 9.25% in the assay listed under Homo sapiens; -2.15% in [7]; 11.1% in [8]; 3.71% in assay [9].
As to `Cc1ccc(NC(=O)N2CCOC(C)C2)cc1Cl` (stereo unspecified), the Percent Effect was -0.48% in [1]; 16.4% in [2]; -5.38% in assay [3]; 4.84% in assay [4]; 2.58% in the assay with Trypanosoma cruzi; -6.39% in [5]. Further, the Percent Effect in [6] was 26.6%; in the assay listed under Homo sapiens it was 10.5%; in assay [7], 7.29%; in [8], 21%; in [9], -3.19%.
Take `CCS(=O)(=O)c1ccccc1N1CCC(NC(=O)NC2CCCC2)CC1`: the Percent Effect in [1] is -5.55%; in [2], 10.8%; in [3], 5.69%; in assay [4] it was 8.77%; in the assay on Trypanosoma cruzi it was 0.279%; in [5], -3.14%. Also, the Percent Effect was -1.62% in assay [6]; 16% in the assay listed under Homo sapiens; 6.93% in assay [7]; 13.4% in [8]; -1.94% in [9].
